Screening data from PubChem BioAssay.
Hits are enriched below; roughly 6.9% of the tested compounds scored in any of these assays.
Giardia kill = Small Molecules that selectively kill Giardia lamblia: qHTS; Giardia lamblia trophozoite viability; activity change, % at 7.66 µM, hits read low; 0.15% of 340,000 active; AID 540267, 2011; in the data active means activity change below about -80%; inconclusive means between about -30% and that limit;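 further: parasites exposed to compound for two days anaerobically before the ATP read; on the % scale 0 is the no-effect control and ±100 the full control effect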
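Killing of trophozoites was scored by loss of ATP luminescence after a 48 hrs anaerobic exposure to compounds at 37 deg C, using 100 cells per well.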
IL1B secr inh = qHTS for Inhibitors of Inflammasome Signaling: IL-1-beta AlphaLISA Primary Screen | THP-1 LPS/ATP IL-1B secretion, AlphaLISA, 16 h; hits give low values | activity change, % at 57.5 µM | 4.7% of 360,000 active | AID 743279, 2014; in the data active means activity change below about -50%; inconclusive means mostly about -30% to -49%; further: on the % scale 0 is the no-effect control and ±100 the full control effect
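THP-1 cells pretreated 1 hr with compounds (up to 57.5 uM final), then stimulated with LPS (250 ng/mL final) plus ATP (1.25 mM final); secreted IL-1B measured by AlphaLISA after 16 hr, decreased signal indicating inhibition.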
Vif-APOBEC3G blk = qHTS for Inhibitors of Vif-A3G Interactions: qHTS; HeLa A3G-eYFP + Vif (tagged APOBEC3G with the HIV-1 protein that degrades it), YFP fluorescence, overnight; Potency, µM (series often up to 46.1 µM), for the others: at the top dose activity, negative = active, hits mostly inhibitors; 0.076% of 410,000 active; further: potency means the concentration at half of the fitted maximal effect; on the % scale 0 is the no-effect control and ±100 the full control effect; nearly all actives have a fitted effect of over 60% in size
Target sequence (Q9HC16 whole entry, looked up): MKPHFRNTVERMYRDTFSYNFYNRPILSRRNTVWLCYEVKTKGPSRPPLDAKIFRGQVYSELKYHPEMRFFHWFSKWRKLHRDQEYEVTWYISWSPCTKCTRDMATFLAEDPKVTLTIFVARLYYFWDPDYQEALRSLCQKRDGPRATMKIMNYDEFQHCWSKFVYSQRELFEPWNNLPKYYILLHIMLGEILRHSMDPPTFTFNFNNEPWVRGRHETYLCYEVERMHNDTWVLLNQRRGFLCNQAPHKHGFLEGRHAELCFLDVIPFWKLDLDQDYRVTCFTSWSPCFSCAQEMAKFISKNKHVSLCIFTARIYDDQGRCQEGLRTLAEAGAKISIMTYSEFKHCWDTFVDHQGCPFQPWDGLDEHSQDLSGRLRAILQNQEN
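Read-out is eYFP fluorescence (Ex 488/Em 500-530) from Vif-expressing HeLa A3G-eYFP cells; more signal means A3G escaped Vif-mediated degradation. Cells plated overnight, compound pinned in, incubated overnight at 37 deg C.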
SW480 rerep = A quantitative high throughput screen for small molecules that induce DNA re-replication in SW480 colon adenocarcinoma cells. AID 624297, 2012. Potency, µM (series often up to 46.1 µM), for inactives: at the highest dose re-replication activation, actives largely listed as activators. 1.8% of 340,000 active. SW480 DNA re-replication, Hoechst DNA content imaging, 48 h; further: potency means the concentration at half of the fitted maximal effect; % of control where 0% means no effect; nearly all actives have a fitted effect of over 55% in size
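Compounds, transferred as 23 nL by pin tool, were incubated with cells for 48 hr; DNA content per nucleus was then quantified by Hoechst staining and fluorescence plate imaging.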
MCF10A rereplic = A quantitative high throughput screen for small molecules that induce DNA re-replication in MCF 10a normal breast cells; MCF 10A DNA re-replication, Hoechst nuclear intensity, 48 h; Potency, µM (highest dose often 46.1 µM), without a hit: at the highest dose activity, positive = re-replication, hits mostly activators; 2.9% of 350,000 active; AID 624296, 2012; further: potency means the concentration at half of the fitted maximal effect; % of control where 0% means no effect; nearly all actives have a fitted effect of over 50% in size
Vif-APOBEC3F blk = qHTS for Inhibitors of Vif-A3F Interactions: qHTS; 0.2% of 390,000 active; AID 602313, 2012; Potency, µM (top dose mostly 46.1 µM), for the others: at the top dose activity, negative = active; HeLa A3F-eYFP + Vif (tagged APOBEC3F with the HIV-1 protein that degrades it), YFP fluorescence increase; further: potency means the concentration at half of the fitted maximal effect; % of control where 0% means no effect; nearly all actives have a fitted effect of over 65% in size
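HeLa cells stably expressing Vif plus C-terminally eYFP-tagged A3F were seeded, incubated overnight at 37 deg C, dosed with compound, incubated overnight again at 37 deg C. Yellow fluorescence (Ex 488/Em 500-530) reported blocked Vif-mediated A3F-eYFP degradation.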
An asterisk follows results filed as active; i = inactive; ? = inconclusive; / = no result given; [ ] = dose if it differs, or a comment. Unless noted, the call rests on the fitted dose curve; in most records, active means well fitted curve in the direction sought with a large enough effect; inconclusive means small, poorly fitted or top-dose-only effect, or another doubt; inactive means no such curve, though single readings can be large; an effect the other way counts as inactive or inconclusive.

SMILES	Giardia kill	IL1B secr inh	Vif-APOBEC3G blk	SW480 rerep	MCF10A rereplic	Vif-APOBEC3F blk
COc1cc(OC)c(NC(=O)Nc2c(C)n(C)n(-c3ccccc3)c2=O)cc1Cl	/	/	-2%	/	/	-5%
CCc1ccc(CN(C)CC(=O)Nc2ccc3c(c2)CCC3)cc1	0	19	5%	22%	?	-17%
COC(=O)c1cc(C(=O)N2CCN(c3ncccn3)CC2)cc([N+](=O)[O-])c1	35	6	2%	-5%	60%	-5%
COc1cc([N+](=O)[O-])cc(/C=N/NC(=O)c2cccnc2)c1O	5	-3	2%	?	6.5µM*	-8%
CCOC(=O)N1CCN(C(=O)CCN2C(=O)/C(=C\c3ccc(OC)c(OC)c3)SC2=S)CC1	/	-3	?	/	/	?
Nc1ncc(S(=O)(=O)Nc2ccc(F)cc2F)cn1	/	/	-5%	/	/	2%
O=C1Nc2ccc(S(=O)(=O)N3CCCCCC3)c3cccc1c23	12	65	0%	0%	21µM*	1%
CS(=O)(=O)c1ccc(C(=O)OCC(=O)Nc2cccnc2Cl)cc1[N+](=O)[O-]	-9	-96*	?	?	3.7µM*	7%
CCN(C(=O)C1CCN(S(=O)(=O)c2cc(Br)cc3c2N(C(C)=O)CC3)CC1)c1cccc(C)c1	/	/	0%	/	/	3%
O=C(Nc1ccc(Oc2ccccc2)cc1)C1CCN(c2c3c(nc4ncnn24)CCC3)CC1	-6	-91*	-7%	27%	?	-11%
Cc1ccc(S/C(=N/S(=O)(=O)c2ccc(Cl)cc2)c2ccccc2)cc1	-1	/	-1%	/	/	/
O=C(NCc1noc2ccccc12)N1CCN(c2ccccc2)CC1	/	/	-7%	/	/	-9%
Cc1cc(NC(=O)Nc2cccc(C(F)(F)F)c2)n(C)n1	5	-3	4%	-6%	23%	10%
CCc1nc2c(OCCOc3ccccc3)cccn2c1N(C)C(=O)c1ccc(C)cc1	/	0	-3%	/	/	/
Cc1cnccc1/C=C/c1ccc(N)cc1	/	/	-4%	/	/	/
COc1cc2c(cc1NCc1ccc3c(c1)OCO3)oc1ccccc12	-6	?	-11%	-4%	10%	-9%
CCCCCCCCCCS(=O)(=O)N/N=C/c1ccccc1OC	-2	15	-9%	-2%	18µM*	-14%
COc1ccc(C(=O)NC2CCCCCC2)cc1S(=O)(=O)N1CCCc2ccccc21	14	-1	4%	20%	-3%	0%
CCN(CC)c1ccc(/C=N/NC(=O)c2nnn(-c3nonc3N)c2C(C)C)c(O)c1	11	80	-11%	23µM*	18µM*	-2%
CC(C)CCNC(=O)c1sc2ccc(S(=O)(=O)N3CCCCC3)cc2c1N	11	-52*	-1%	4%	10%	?
COc1ccc(-c2cc3ccc(OCC(N)=O)cc3oc2=O)cc1OC	17	24	1%	-1%	7%	-3%
COc1cc(C(O)c2nc(-c3ccc(N(C)C)cc3)cs2)ccc1F (stereo not given)	/	-62*	-3%	/	/	/
CCOc1ccccc1NC(=O)C(NS(=O)(=O)c1ccc2c(c1)CCC(=O)N2)c1ccccc1 (stereo not given)	/	/	-6%	/	/	3%
Clc1ccc2c(ccc[n+]2CCC2CCCCC2)c1	/	/	2%	/	/	/
COc1ccc(C#Cc2c(C=O)n(C)c3ccccc23)cc1	-5	28	-18%	21µM*	?	0%
O=C(NC1=NCCS1)c1cccc(N2C(=O)c3ccccc3C2=O)c1	-19	8	0%	-40%	6.5µM*	3%
CC1CCCN(C(=O)CSc2c3c(nc4cc(Cl)ccc24)CCCC3)C1 (stereo not given)	/	/	-8%	/	/	6%
CC1(C)Cc2c(sc(NC(=O)COc3ccc(Cl)cc3Cl)c2C(N)=O)C(C)(C)N1	6	-16	0%	?	23µM*	3%
